Screen size: about 5,500 compounds; about 2,000 (36%) were called active. Not shown: some 18% with an inconclusive outcome. The list shows a part of the results. Values without a mark were called inactive. Cut-off read from the data, not from the text of the source: active = normalized growth mostly below about 0.91 (no sharp cut-off); inconclusive = no clear call, values can overlap the other calls; inactive = mostly above about 0.92.
Assay: chemical genetic growth profiling, strain panel (AID 1159580);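 note: tested at 20 µM; growth read once vehicle control cultures reached saturation at 30 °C; 1 = growth at the plate median or of vehicle wells; lower values mean less growth of the strain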
Conditions: growth OD
[1] = S. cerevisiae deletion strains, locus YDL101C, strain DUN1, stronger effect = lower value
[2] = S. cerevisiae deletion strains, locus YHR030C, strain SLT2, stronger effect = lower value

O=C(Nc1cc(C(F)(F)F)cc(C(F)(F)F)c1)C(c1ccccc1)C1CCCC1 (stereo not drawn) showed a normalized growth (S. cerevisiae deletion strains, locus YAL013W, strain DEP1, stronger effect = lower value) of 1.02, a normalized growth (S. cerevisiae deletion strains, locus YBR229C, strain ROT2, stronger effect = lower value) of 1.01 and a normalized growth [1] of 1.02. The normalized growth (S. cerevisiae deletion strains, locus YDR150W, strain NUM1, stronger effect = lower value) was 1.02, the normalized growth (S. cerevisiae deletion strains, locus YEL061C, strain CIN8, stronger effect = lower value) was 0.969 and the normalized growth (S. cerevisiae deletion strains, locus YGR078C, strain PAC10, stronger effect = lower value) was 1.03. It also gave a normalized growth [2] of 1.06, a normalized growth (S. cerevisiae deletion strains, locus YHR087W, strain rtc3, stronger effect = lower value) of 1 and a normalized growth (S. cerevisiae deletion strains, locus YJL187C, strain SWE1, stronger effect = lower value) of 1.02. It also gave a normalized growth (S. cerevisiae deletion strains, locus YJR043C, strain POL32, stronger effect = lower value) of 1.01, a normalized growth (S. cerevisiae deletion strains, locus YJR075W, strain HOC1, stronger effect = lower value) of 1.03 and a normalized growth (S. cerevisiae deletion strains, locus YLR039C, strain RIC1, stronger effect = lower value) of 1.04. It also gave a normalized growth (S. cerevisiae deletion strains, locus YLR058C, strain SHM2 (second series), stronger effect = lower value) of 1, a normalized growth (S. cerevisiae deletion strains, locus YLR085C, strain ARP6, stronger effect = lower value) of 1.01 and a normalized growth (S. cerevisiae deletion strains, locus YLR262C, strain YPT6, stronger effect = lower value) of 0.998. The normalized growth (S. cerevisiae deletion strains, locus YML094W, strain GIM5, stronger effect = lower value) was 1.02, the normalized growth (S. cerevisiae deletion strains, locus YMR219W, strain ESC1, stronger effect = lower value) was 1 and the normalized growth (S. cerevisiae deletion strains, locus YMR263W, strain SAP30, stronger effect = lower value) was 1.02. It also gave a normalized growth (S. cerevisiae deletion strains, locus YMR307W, strain GAS1, stronger effect = lower value) of 1.04, a normalized growth (S. cerevisiae deletion strains, locus YNL153C, strain GIM3, stronger effect = lower value) of 1.01 and a normalized growth (S. cerevisiae deletion strains, locus YNL298W, strain CLA4 (second series), stronger effect = lower value) of 1.03. It also gave a normalized growth (S. cerevisiae deletion strains, locus YNL322C, strain KRE1, stronger effect = lower value) of 1.01, a normalized growth (S. cerevisiae deletion strains, locus YNR030W, strain Alg12, stronger effect = lower value) of 1.01 and a normalized growth (S. cerevisiae deletion strains, locus YPL055C, strain LGE1, stronger effect = lower value) of 1.03. The normalized growth (S. cerevisiae deletion strains, locus YPL241C, strain CIN2, stronger effect = lower value) was 1.03, the normalized growth (S. cerevisiae deletion strains, locus YPR135W, strain CTF4, stronger effect = lower value) was 1.01 and the normalized growth (S. cerevisiae strains, strain wild type, stronger effect = lower value) was 1.
With Nc1ccccc1C(=O)Nc1cc(C(F)(F)F)cc(C(F)(F)F)c1 the normalized growth (S. cerevisiae deletion strains, locus YAR019C, strain CDC15, stronger effect = lower value) was 0.957, the normalized growth (S. cerevisiae deletion strains, locus YBL105C, strain PKC1, stronger effect = lower value) was 0.973 and the normalized growth (S. cerevisiae deletion strains, locus YBR135W, strain CKS1, stronger effect = lower value) was 0.985. For the same compound, the normalized growth (S. cerevisiae deletion strains, locus YBR136W, strain MEC1, stronger effect = lower value) was 0.946, the normalized growth (S. cerevisiae deletion strains, locus YBR160W, strain CDC28, stronger effect = lower value) was 0.982 and the normalized growth (S. cerevisiae deletion strains, locus YDL017W, strain CDC7, stronger effect = lower value) was 0.978. For the same compound, the normalized growth (S. cerevisiae deletion strains, locus YDL028C, strain MPS1, stronger effect = lower value) was 0.943, the normalized growth [1] was 0.937 and the normalized growth (S. cerevisiae deletion strains, locus YDL108W, strain KIN28, stronger effect = lower value) was 0.969. The normalized growth (S. cerevisiae deletion strains, locus YDL132W, strain cdc53, stronger effect = lower value) was 0.967, the normalized growth (S. cerevisiae deletion strains, locus YDL214C, strain PRR2, stronger effect = lower value) was 1 and the normalized growth (S. cerevisiae deletion strains, locus YDR052C, strain DBF4, stronger effect = lower value) was 0.97. It also gave a normalized growth (S. cerevisiae deletion strains, locus YDR054C, strain cdc34, stronger effect = lower value) of 0.96, a normalized growth (S. cerevisiae deletion strains, locus YDR226W, strain ADK1, stronger effect = lower value) of 0.976 and a normalized growth (S. cerevisiae deletion strains, locus YDR477W, strain SNF1, stronger effect = lower value) of 0.992. For the same compound, the normalized growth (S. cerevisiae deletion strains, locus YER123W, strain YCK3, stronger effect = lower value) was 0.957, the normalized growth (S. cerevisiae deletion strains, locus YER133W, strain GLC7, stronger effect = lower value) was 1.01 and the normalized growth (S. cerevisiae deletion strains, locus YFL009W, strain cdc4, stronger effect = lower value) was 0.968. It also gave a normalized growth (S. cerevisiae deletion strains, locus YFL029C, strain CAK1, stronger effect = lower value) of 0.944, a normalized growth (S. cerevisiae deletion strains, locus YFR003C, strain YPI1, stronger effect = lower value) of 0.984 and a normalized growth (S. cerevisiae deletion strains, locus YFR019W, strain FAB1, stronger effect = lower value) of 0.986. It also gave a normalized growth (S. cerevisiae deletion strains, locus YFR028C, strain CDC14, stronger effect = lower value) of 0.974, a normalized growth (S. cerevisiae deletion strains, locus YGR040W, strain KSS1, stronger effect = lower value) of 1.01 and a normalized growth (S. cerevisiae deletion strains, locus YGR052W, strain FMP48, stronger effect = lower value) of 0.921. It also gave a normalized growth (S. cerevisiae deletion strains, locus YGR092W, strain DBF2, stronger effect = lower value) of 0.961, a normalized growth [2] of 0.855 and a normalized growth (S. cerevisiae deletion strains, locus YHR079C, strain IRE1, stronger effect = lower value) of 0.836. For the same compound, the normalized growth (S. cerevisiae deletion strains, locus YHR082C, strain KSP1, stronger effect = lower value) was 0.851, the normalized growth (S. cerevisiae deletion strains, locus YHR205W, strain SCH9, stronger effect = lower value) was 0.816 and the normalized growth (S. cerevisiae deletion strains, locus YIL147C, strain SLN1, stronger effect = lower value) was 0.946. For the same compound, the normalized growth (S. cerevisiae deletion strains, locus YJL095W, strain BCK1, stronger effect = lower value) was 0.844, the normalized growth (S. cerevisiae deletion strains, locus YJL128C, strain PBS2, stronger effect = lower value) was 0.914 and the normalized growth (S. cerevisiae deletion strains, locus YJL157C, strain FAR1, stronger effect = lower value) was 1.01. It also gave a normalized growth (S. cerevisiae deletion strains, locus YJR016C, strain ILV3, stronger effect = lower value) of 0.943, a normalized growth (S. cerevisiae deletion strains, locus YJR066W, strain TOR1 (second series), stronger effect = lower value) of 0.997 and a normalized growth (S. cerevisiae deletion strains, locus YJR066W, strain TOR1, stronger effect = lower value) of 0.903. For the same compound, the normalized growth (S. cerevisiae deletion strains, locus YKL048C, strain ELM1, stronger effect = lower value) was 0.949, the normalized growth (S. cerevisiae deletion strains, locus YKL067W, strain YNK1, stronger effect = lower value) was 0.978 and the normalized growth (S. cerevisiae deletion strains, locus YKL101W, strain HSL1, stronger effect = lower value) was 0.957. For the same compound, the normalized growth (S. cerevisiae deletion strains, locus YKL193C, strain SDS22, stronger effect = lower value) was 0.955, the normalized growth (S. cerevisiae deletion strains, locus YKL203C, strain TOR2, stronger effect = lower value) was 1.06 and the normalized growth (S. cerevisiae deletion strains, locus YLR113W, strain HOG1, stronger effect = lower value) was 0.762 (active). It also gave a normalized growth (S. cerevisiae deletion strains, locus YLR133W, strain CKI1, stronger effect = lower value) of 0.934, a normalized growth (S. cerevisiae deletion strains, locus YLR403W, strain SFP1, stronger effect = lower value) of 1.02 and a normalized growth (S. cerevisiae deletion strains, locus YML070W, strain DAK1, stronger effect = lower value) of 0.933. It also gave a normalized growth (S. cerevisiae deletion strains, locus YMR001C, strain CDC5, stronger effect = lower value) of 0.975, a normalized growth (S. cerevisiae deletion strains, locus YMR205C, strain PFK2 (second series), stronger effect = lower value) of 0.947 and a normalized growth (S. cerevisiae deletion strains, locus YMR277W, strain FCP1, stronger effect = lower value) of 0.952. For the same compound, the normalized growth (S. cerevisiae deletion strains, locus YNL006W, strain LST8, stronger effect = lower value) was 0.937, the normalized growth (S. cerevisiae deletion strains, locus YNL020C, strain ARK1, stronger effect = lower value) was 0.945 and the normalized growth (S. cerevisiae deletion strains, locus YNL161W, strain CBK1, stronger effect = lower value) was 0.971. The normalized growth (S. cerevisiae deletion strains, locus YNL183C, strain NPR1, stronger effect = lower value) was 0.871, the normalized growth (S. cerevisiae deletion strains, locus YNL207W, strain RIO2, stronger effect = lower value) was 0.963 and the normalized growth (S. cerevisiae deletion strains, locus YNL222W, strain SSU72, stronger effect = lower value) was 0.977. It also gave a normalized growth (S. cerevisiae deletion strains, locus YNL307C, strain MCK1 (second series), stronger effect = lower value) of 0.941, a normalized growth (S. cerevisiae deletion strains, locus YOL078W, strain AVO1, stronger effect = lower value) of 0.961 and a normalized growth (S. cerevisiae deletion strains, locus YOL136C, strain PFK27, stronger effect = lower value) of 0.956. The normalized growth (S. cerevisiae deletion strains, locus YOR061W, strain CKA2, stronger effect = lower value) was 0.99, the normalized growth (S. cerevisiae deletion strains, locus YOR119C, strain RIO1, stronger effect = lower value) was 0.981 and the normalized growth (S. cerevisiae deletion strains, locus YOR231W, strain MKK1, stronger effect = lower value) was 0.87. The normalized growth (S. cerevisiae deletion strains, locus YOR329C, strain SCD5, stronger effect = lower value) was 0.969, the normalized growth (S. cerevisiae deletion strains, locus YPL031C, strain PHO85, stronger effect = lower value) was 0.991 and the normalized growth (S. cerevisiae deletion strains, locus YPL153C, strain RAD53, stronger effect = lower value) was 0.987. For the same compound, the normalized growth (S. cerevisiae deletion strains, locus YPL204W, strain HRR25, stronger effect = lower value) was 0.976, the normalized growth (S. cerevisiae deletion strains, locus YPL209C, strain IPL1, stronger effect = lower value) was 0.952 and the normalized growth (S. cerevisiae deletion strains, locus YPL256C, strain CLN2, stronger effect = lower value) was 0.781 (active). It also gave a normalized growth (S. cerevisiae deletion strains, locus YPR025C, strain CCL1, stronger effect = lower value) of 0.985, a normalized growth (S. cerevisiae deletion strains, locus YPR106W, strain ISR1, stronger effect = lower value) of 0.934 and a normalized growth (S. cerevisiae deletion strains, locus YPR111W, strain DBF20, stronger effect = lower value) of 0.946. The normalized growth (S. cerevisiae deletion strains, strain NNK1, stronger effect = lower value) was 0.93 and the normalized growth (S. cerevisiae deletion strains, strain TSCII, stronger effect = lower value) was 0.974.

Reference: PubChem BioAssay AID1159580 (chemical genetic matrix, 2015)
